An excerpt weighted towards active compounds, which were near 11% of everything screened.
USP30 inh – human USP30 deubiquitinase inhibition; purified USP30, Ub-rhodamine cleavage fluorescence; inhibition, % at 25 µM; 5.3% of 47,000 active
USP28 inh – inhibitors of human USP28 deubiquitinase; inhibition, % at 25 µM; 3% of 47,000 active; purified USP28, Ub-rhodamine cleavage fluorescence, 30 min; Q96RU2
Target sequence (Q96RU2 whole entry, looked up): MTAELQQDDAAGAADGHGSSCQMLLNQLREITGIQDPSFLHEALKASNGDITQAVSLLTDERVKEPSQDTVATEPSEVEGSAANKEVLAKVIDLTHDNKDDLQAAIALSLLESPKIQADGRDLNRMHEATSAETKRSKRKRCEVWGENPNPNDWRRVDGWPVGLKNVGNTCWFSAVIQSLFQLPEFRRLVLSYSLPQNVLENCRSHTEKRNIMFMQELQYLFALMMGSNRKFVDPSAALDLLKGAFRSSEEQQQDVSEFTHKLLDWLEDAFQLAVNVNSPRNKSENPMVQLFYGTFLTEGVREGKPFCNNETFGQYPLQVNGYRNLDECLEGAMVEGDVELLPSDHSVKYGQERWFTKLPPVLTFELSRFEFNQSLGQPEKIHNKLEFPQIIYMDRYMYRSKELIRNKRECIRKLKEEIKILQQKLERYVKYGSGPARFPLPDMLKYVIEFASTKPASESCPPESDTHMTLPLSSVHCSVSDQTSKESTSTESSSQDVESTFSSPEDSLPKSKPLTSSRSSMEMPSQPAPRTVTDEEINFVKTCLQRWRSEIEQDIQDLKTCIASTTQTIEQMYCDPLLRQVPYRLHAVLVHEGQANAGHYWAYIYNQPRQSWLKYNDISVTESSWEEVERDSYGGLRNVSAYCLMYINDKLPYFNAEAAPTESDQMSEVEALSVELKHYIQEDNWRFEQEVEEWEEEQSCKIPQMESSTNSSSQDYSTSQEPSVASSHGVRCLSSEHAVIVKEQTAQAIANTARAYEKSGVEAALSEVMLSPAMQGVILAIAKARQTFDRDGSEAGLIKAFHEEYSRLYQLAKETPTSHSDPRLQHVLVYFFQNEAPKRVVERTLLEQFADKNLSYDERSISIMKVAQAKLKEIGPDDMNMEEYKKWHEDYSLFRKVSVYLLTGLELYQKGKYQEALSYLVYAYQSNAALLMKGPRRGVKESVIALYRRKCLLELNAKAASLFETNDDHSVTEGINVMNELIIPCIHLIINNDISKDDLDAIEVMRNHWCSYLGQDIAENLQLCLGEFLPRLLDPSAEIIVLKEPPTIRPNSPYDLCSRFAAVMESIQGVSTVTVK
USP17 block – human USP17-like deubiquitinase inhibition; purified USP17, Ub-rhodamine cleavage fluorescence, 3 h; AID 1645855; A8MUK1; 6.5% of 47,000 active; inhibition, % at 50 µM
Of the large screens only hits and unclear results are named; the others gave an inactive call. No stated cut-off is given here; in the data, active means inhibition above about 30%; inactive means the rest.

Cc1nn(-c2ccc(Cl)cc2)c2[nH]c(=O)c(CNc3ccccc3)cc12	USP17 block 39.6
Cc1c(Cl)cccc1S(=O)(=O)N1CCC2(CC1)CC2c1nc(-c2cccnc2)no1 (configuration not stated)	USP30 inh 34.7
COC(=O)c1ccc(NC(=O)C[n+]2cc(-c3ccc(Cl)cc3)n3c2CCC3)cc1	none
COCCCNC(=O)c1ccc(Cn2c(=O)c3ccccc3n(CC(=O)Nc3ccc(OC)cc3)c2=O)cc1	USP17 block 67
Cc1noc(-c2ccc(-n3ncc(C(=O)NCc4ccccc4F)c3C)nc2)n1	USP30 inh 43, USP17 block 40
CCOC(=O)c1ccc(-c2cccc(C(F)(F)F)c2)nc1C	none
Cc1ccc(-n2nc(C)c3c2NC(=O)[C@@H](NC(=O)c2ccccc2)[C@@H]3c2ccc(F)cc2)cc1	USP28 inh 48
COc1cc([C@@H]2c3c(C)nn(C)c3NC(=O)[C@H]2NC(=O)c2ccc(Cl)cc2)cc2c1OCCO2	none
CCN1C[C@H]2CCN(C(=O)NC3CCCC3)CC[C@H]2S1(=O)=O	none
O=C1CC(c2ccco2)CC2=C1C(c1ccc(Cl)cc1)Nc1ccccc1N2 (configuration not stated)	none
O=C(CCc1nnc2ccc(N3CCCCC3)nn12)N1CCN(c2ccccn2)CC1	none
COc1ccc(C(=O)NCc2csc3ccccc23)cc1	USP30 inh 64, USP28 inh 35
O=C(COC(=O)c1n[nH]c2ccccc12)Nc1ccc(N2CCCCC2)cc1	USP30 inh 38, USP17 block 59
Cc1nn(-c2ccccc2)c2[nH]c(=O)c(CNc3ccccc3)cc12	none
COc1cccc(C(=O)N2CCc3nc(C(=O)Nc4cccnc4)sc3CC2)c1	none
O=C(NCCCc1ccccc1)c1nc(CS(=O)(=O)c2ccc(Cl)cc2)no1	none
O=C(O)Cc1ccc(Nc2nc3ccccc3n3nnnc23)cc1	none
Cc1ccc(NC(=O)c2nnn(-c3ccccc3)n2)cc1F	USP28 inh 56
O=C(Nc1cccc(N2CCn3c(nc4ccccc43)C2)c1)c1cccc(Br)c1	USP17 block 30.2 (no result: USP30 inh, USP28 inh)
CCOc1cccc2nnc(NC(=O)Nc3ccccc3CC)n12	USP30 inh 53.7, USP17 block 55.6
CCc1ccccc1S(=O)(=O)NCc1nc(C(=O)N2CCCC2)c(C)o1	none
COc1ccc(/C(C#N)=C\c2ccc3c(c2)OCO3)cc1	USP30 inh 34.6, USP28 inh 33.4
Cc1cc(-c2ncc[nH]2)nc(C2CCN(C(=O)CC3CCCCC3)CC2)n1	none
Cc1ccc(NC(=O)CN2C(=O)C(O)(c3ccccc3)c3ccccc32)cc1 (configuration not stated)	none
CCOc1ccc(C2C3=C(CCCC3=O)Nc3nc4ccccc4n32)cc1OC (configuration not stated)	none
CCOc1cc2c(cc1OCC)C1CC(=O)N(c3cc(C)cc(C)c3)C(=O)N1CC2 (configuration not stated)	none
O=C(O)Cc1ccc(-n2c(=O)[nH]c3ccccc3c2=O)cc1	none
COc1cccc(-c2ocnc2C(=O)Nc2ccc(C)cc2C)c1	USP30 inh 34, USP17 block 39
Cc1csc2ncc(C(=O)N3CCN(c4ccccc4F)CC3)c(=O)n12	none
O=S(=O)(c1cccc(Cl)c1F)N1CCC2(CC1)CC2c1nc(-c2cccnc2)no1 (configuration not stated)	none
Cc1nc(N2CCC(C)CC2)ncc1-c1cc(=O)[nH]c(Nc2nc3ccccc3o2)n1	USP30 inh 41, USP17 block 34
COc1ccc(CN(CC(=O)NC2CCCC2)C(=O)Cn2nnc(-c3ccc(C)cc3)n2)cc1	none
Cc1cc(N2CCOCC2)n2nc(CN3CCN(C(C)C)CC3)nc2n1	none
O=C(Nc1cccc(OC(=O)c2ccc3c(c2)OCO3)c1)c1ccccc1	none
COc1ccc(C(=O)Nc2ccc3c(c2)N(C(=O)C2CC2)CCC3)cc1OC	USP28 inh 33
O=C(COC(=O)c1cc2c(s1)CCC2)c1ccc2[nH]c(=O)[nH]c2c1	USP28 inh 66, USP17 block 56
CC(=O)N1CCN(c2oc(-c3ccc(COc4ccc(C)cc4)o3)nc2C#N)CC1	none
c1cc2c(cc1CNC1CC1)CCO2	none
COc1ccc(CC(=O)NC2CC3(CCOCC3)Oc3ccccc32)cc1OC (configuration not stated)	none
O=C(CC1C(=O)N(Cc2ccccc2)c2nc3ccccc3n21)NCCc1ccccc1 (configuration not stated)	USP30 inh 60
CCC(C)[C@H](NC(=O)c1ccc(N2C(=O)[C@@H]3Cc4ccccc4CN3C2=O)cc1)C(=O)O (some centres not stated)	none
N#Cc1ccc(NC(=O)C2CCC(=O)N2S(=O)(=O)c2ccccc2)cc1 (configuration not stated)	none
Cc1noc(-c2ccn3c(CC(=O)Nc4ccc(F)cc4)nnc3c2)n1	none
CCC1Sc2cc(S(=O)(=O)CCC(=O)N3CCc4ccccc4C3)ccc2NC1=O (configuration not stated)	none
Cc1cccc2[nH]c3c(N4CCN(c5ccc(F)cc5)CC4)ncnc3c12	none
Cn1cc(-c2cnc(-c3ccnn3C)nc2)cc1C(=O)N1CCN(c2ccncc2)CC1	none
Cc1ccsc1Cn1nccc1NC(=O)c1cccnc1N1CCCC1	none
CCc1ccccc1NC(=O)N1CCCC(CN2CCc3ccccc3C2)C1 (configuration not stated)	none
Cc1ccnn1CCC(=O)N1CCC[C@@H]2NC(=O)c3ccccc3OCC/C=C/C[C@@H]21	none
O=C(NCc1ccc(Cl)cc1)N1CCc2ccccc2C1	none
Cc1ccccc1NC(=O)C(Sc1ccc(NC(=O)c2ccccc2C(=O)O)cc1)c1ccccc1 (configuration not stated)	none
Cc1nc2oc3c(NCc4cccnc4)ncnc3c2c2c1COC(C)(C)C2	none
Cc1ccc(C2C3=C(NCCN=C3c3ccccc3)C(=O)N2c2ccccc2)cc1 (configuration not stated)	USP30 inh 40.6
CC(C)c1nc2sc3c(NCc4ccco4)ncnc3c2c2c1CCC2	USP28 inh 63
CC(C)NC(=O)c1ccc2c(c1)C(c1ncn[nH]1)CN2C (configuration not stated)	none
CCOC(=O)COc1nc(-c2cccs2)cc(C(F)(F)F)c1C#N	none
FC(F)(F)c1cccc(Nc2nc(-c3ccccn3)nc3ccccc23)c1	USP30 inh 52, USP28 inh 88, USP17 block 74
Cc1ccccc1OCC(=O)N1CCN(S(=O)(=O)c2ccc3c(c2)OCCCO3)CC1	USP30 inh 38
CCc1ccc(-c2c3c4n(c(-c5ccc(C)cc5)cn4c2C(=O)Nc2ccc(Cl)cc2)CCCC3)cc1	none
COc1cccc(NC(=O)c2cnc3sc4c(n3c2=O)CCCC4)c1	none
COCCCNC(=O)c1ccc(Cn2c(=O)c3ccccc3n(CC(=O)c3ccccc3)c2=O)cc1	none
COc1ccc(-c2noc(CC(=O)Nc3cccc(C#N)c3)n2)cc1	USP17 block 39
CCn1cc(C(=O)NCc2ccc(F)cc2F)c(=O)c2ccc(C)nc21	USP17 block 41
O=C(Nc1nnc(C2CC2)s1)c1ccc(N2CCCC2=O)cc1	none
O=C(Cc1nc(-c2ccncc2)n[nH]1)NCc1ccccc1	none
Cc1ccc(S(=O)(=O)Nc2ccc3[nH]cc(Cl)c3c2)cc1	USP30 inh 39, USP28 inh 44, USP17 block 49
CCc1nnc(NC(=O)Cn2ncc3c(=O)oc4ccc(C)cc4c32)s1	USP17 block 31.5
Cc1ccc2cccc(NC(=O)COc3ccccc3)c2n1	none
O=C(CCn1c(=O)c2ccccc2n(Cc2cc(=O)n3ccccc3n2)c1=O)N1CCc2ccccc2C1	none
Cc1nc(N2CCOCC2)ncc1-c1cc(=O)[nH]c(Nc2nc(C)c3ccccc3n2)n1	none

Screening results deposited in PubChem by Buhrlage Lab, Dana-Farber Cancer Institute and Novartis Institutes for BioMedical Research (Cambridge, Mass).
